Experimental data taken from PubChem BioAssay AID1159580 (chemical genetic matrix, 2015).
Hit rate of the full screen: of about 5,500 compounds, about 2,000 (36%) were called active. Roughly 18% stayed inconclusive and do not appear here. Rule as the data show it: active = normalized growth mostly below about 0.91 (no sharp cut-off); inconclusive = no clear call, values can overlap the other calls; inactive = mostly above about 0.92. The list shows a part of the results.

Assay: chemical genetic growth profiling, strain panel (AID 1159580);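 also: tested at 20 µM; growth read once vehicle control cultures reached saturation at 30 °C; 1 = growth at the plate median or of vehicle wells; lower values mean less growth of the strain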
Conditions: growth OD

Measured: normalized growth

CC1NC(=O)NC1=O (stereo unspecified)
inactive: S. cerevisiae deletion strains, locus YAL013W, strain DEP1, active compounds read low 0.968 | S. cerevisiae deletion strains, locus YBR021W, strain FUR4, active compounds read low 1.01 | S. cerevisiae deletion strains, locus YBR229C, strain ROT2, active compounds read low 0.996 | S. cerevisiae deletion strains, locus YCL029C, strain bik1, active compounds read low 1.01 | S. cerevisiae deletion strains, locus YDL035C, strain GPR1, active compounds read low 0.987 | S. cerevisiae deletion strains, locus YDL074C, strain BRE1, active compounds read low 1 | S. cerevisiae deletion strains, locus YDL101C, strain DUN1, active compounds read low 1 | S. cerevisiae deletion strains, locus YDL134C, strain PPH21, active compounds read low 1.01 | S. cerevisiae deletion strains, locus YDL185W, strain tfp1, active compounds read low 1.01 | S. cerevisiae deletion strains, locus YDL192W, strain arf1, active compounds read low 1.01 | S. cerevisiae deletion strains, locus YDR101C, strain arx1, active compounds read low 1 | S. cerevisiae deletion strains, locus YDR150W, strain NUM1, active compounds read low 1.02 | S. cerevisiae deletion strains, locus YDR162C, strain NBP2, active compounds read low 1 | S. cerevisiae deletion strains, locus YDR318W, strain mcm21, active compounds read low 1.02 | S. cerevisiae deletion strains, locus YDR388W, active compounds read low 1.01 | S. cerevisiae deletion strains, locus YDR502C, strain sam2, active compounds read low 1.01 | S. cerevisiae deletion strains, locus YEL061C, strain CIN8, active compounds read low 0.997 | S. cerevisiae deletion strains, locus YER110C, active compounds read low 1.01 | S. cerevisiae deletion strains, locus YER155C, strain BEM2, active compounds read low 0.995 | S. cerevisiae deletion strains, locus YER167W, strain BCK2, active compounds read low 0.998 | S. cerevisiae deletion strains, locus YGL078C, strain dbp3, active compounds read low 1.01 | S. cerevisiae deletion strains, locus YGL086W, strain mad1, active compounds read low 1.02 | S. cerevisiae deletion strains, locus YGL248W, strain PDE1, active compounds read low 1.01 | S. cerevisiae deletion strains, locus YGR078C, strain PAC10, active compounds read low 1.01 | S. cerevisiae deletion strains, locus YGR135W, strain pre9, active compounds read low 1.01 | S. cerevisiae deletion strains, locus YGR229C, strain SMI1, active compounds read low 0.986 | S. cerevisiae deletion strains, locus YGR252W, strain gcn5, active compounds read low 1.02 | S. cerevisiae deletion strains, locus YHR030C, strain SLT2, active compounds read low 1 | S. cerevisiae deletion strains, locus YHR079C, strain IRE1 (second series), active compounds read low 1 | S. cerevisiae deletion strains, locus YHR094C, strain hxt1, active compounds read low 1.01 | S. cerevisiae deletion strains, locus YHR129C, strain ARP1, active compounds read low 0.999 | S. cerevisiae deletion strains, locus YHR200W, strain rpn10, active compounds read low 1.01 | S. cerevisiae deletion strains, locus YIL066C, strain RNR3, active compounds read low 0.99 | S. cerevisiae deletion strains, locus YIL073C, strain SPO22, active compounds read low 1.07 | S. cerevisiae deletion strains, locus YIL125W, strain kgd1, active compounds read low 1.02 | S. cerevisiae deletion strains, locus YIR030C, strain dcg1, active compounds read low 1 | S. cerevisiae deletion strains, locus YJL095W, strain BCK1, active compounds read low 0.986 | S. cerevisiae deletion strains, locus YJL134W, strain LCB3, active compounds read low 0.994 | S. cerevisiae deletion strains, locus YJL168C, strain set2, active compounds read low 1 | S. cerevisiae deletion strains, locus YJL187C, strain SWE1 (second series), active compounds read low 0.999 | S. cerevisiae deletion strains, locus YJR043C, strain POL32, active compounds read low 1.01 | S. cerevisiae deletion strains, locus YJR075W, strain HOC1, active compounds read low 0.993 | S. cerevisiae deletion strains, locus YKL009W, strain mrt4, active compounds read low 1.03 | S. cerevisiae deletion strains, locus YKL068W, active compounds read low 1.01 | S. cerevisiae deletion strains, locus YKL085W, strain MDH1 (second series), active compounds read low 1 | S. cerevisiae deletion strains, locus YKL085W, strain MDH1, active compounds read low 1 | S. cerevisiae deletion strains, locus YKL190W, strain CNB1, active compounds read low 1 | S. cerevisiae deletion strains, locus YKR001C, strain vps1, active compounds read low 1.02 | S. cerevisiae deletion strains, locus YLR039C, strain RIC1, active compounds read low 1.02 | S. cerevisiae deletion strains, locus YLR058C, strain SHM2, active compounds read low 1 | S. cerevisiae deletion strains, locus YLR102C, strain apc9, active compounds read low 1.01 | S. cerevisiae deletion strains, locus YLR262C, strain YPT6, active compounds read low 1.02 | S. cerevisiae deletion strains, locus YLR268W, strain sec22, active compounds read low 1 | S. cerevisiae deletion strains, locus YLR330W, strain CHS5, active compounds read low 1 | S. cerevisiae deletion strains, locus YLR342W, strain FKS1 (second series), active compounds read low 1 | S. cerevisiae deletion strains, locus YLR371W, strain rom2, active compounds read low 1.01 | S. cerevisiae deletion strains, locus YLR418C, strain cdc73, active compounds read low 1.01 | S. cerevisiae deletion strains, locus YML016C, strain PPZ1, active compounds read low 1 | S. cerevisiae deletion strains, locus YML032C, strain rad52, active compounds read low 1.02 | S. cerevisiae deletion strains, locus YML124C, strain tub3, active compounds read low 1.01 | S. cerevisiae deletion strains, locus YMR078C, strain ctf18, active compounds read low 1.01 | S. cerevisiae deletion strains, locus YMR223W, strain ubp8, active compounds read low 1.01 | S. cerevisiae deletion strains, locus YMR263W, strain SAP30, active compounds read low 0.994 | S. cerevisiae deletion strains, locus YMR307W, strain GAS1, active compounds read low 0.983 | S. cerevisiae deletion strains, locus YNL067W, strain RPL9B, active compounds read low 1 | S. cerevisiae deletion strains, locus YNL128W, strain TEP1, active compounds read low 0.975 | S. cerevisiae deletion strains, locus YNL153C, strain GIM3, active compounds read low 1.01 | S. cerevisiae deletion strains, locus YNL233W, strain BNI4, active compounds read low 1 | S. cerevisiae deletion strains, locus YNL250W, strain rad50, active compounds read low 1.01 | S. cerevisiae deletion strains, locus YNL271C, strain bni1, active compounds read low 1 | S. cerevisiae deletion strains, locus YNL298W, strain CLA4, active compounds read low 1.02 | S. cerevisiae deletion strains, locus YNL307C, strain MCK1, active compounds read low 1.02 | S. cerevisiae deletion strains, locus YNL322C, strain KRE1, active compounds read low 0.991 | S. cerevisiae deletion strains, locus YNR052C, strain pop2, active compounds read low 1 | S. cerevisiae deletion strains, locus YOL006C, strain TOP1, active compounds read low 1 | S. cerevisiae deletion strains, locus YOL012C, strain htz1 0.89 | S. cerevisiae deletion strains, locus YOL147C, strain pex11, active compounds read low 1.02 | S. cerevisiae deletion strains, locus YOR061W, strain CKA2, active compounds read low 0.998 | S. cerevisiae deletion strains, locus YOR069W, strain VPS5, active compounds read low 0.998 | S. cerevisiae deletion strains, locus YOR136W, strain idh2, active compounds read low 1.02 | S. cerevisiae deletion strains, locus YOR144C, strain elg1, active compounds read low 1.01 | S. cerevisiae deletion strains, locus YOR184W, strain ser1, active compounds read low 1.03 | S. cerevisiae deletion strains, locus YOR316C, strain cot1, active compounds read low 1 | S. cerevisiae deletion strains, locus YPL055C, strain LGE1, active compounds read low 0.986 | S. cerevisiae deletion strains, locus YPL241C, strain CIN2, active compounds read low 1 | S. cerevisiae deletion strains, locus YPR119W, strain clb2, active compounds read low 1.01 | S. cerevisiae deletion strains, locus YPR141C, strain kar3, active compounds read low 1.01 | S. cerevisiae deletion strains, locus YPR163C, strain tif3, active compounds read low 1.02 | S. cerevisiae deletion strains, locus YPR167C, strain met16, active compounds read low 1.01 | S. cerevisiae deletion strains, strain wtn01, active compounds read low 1.01 | S. cerevisiae strains, strain wild type, active compounds read low 0.98
